Screening results from PubChem.
Akt phos inh: inhibitors of Akt phosphorylation; Neuro2A IGF-stimulated pAkt S473 HTRF, 20 min; active compounds read low; activity change, % for hits at 50 µM; 0.32% of 360,000 active; AID 651550; in the data active = activity change below about -80%; inconclusive = mostly about -51% to -80%; note: % is set by controls: 0 for no effect and ±100 for the full control effect
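Single-point screen (50 µM final compound) in Neuro2A cells stimulated 20 min with 6 nM IGF at 37 deg C. After lysis, Ser473-phosphorylated Akt read by HTRF (ex 330 nm, em 615/665 nm) as the 665/615 ratio.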
Glioma ERSR ind: induces the endoplasmic reticulum stress response in human glioma cells. U87-MG GRP78 promoter luciferase reporter, 16 h. Potency, µM, inactives show top-dose activation, most hits filed as activators. 0.02% of 420,000 active. AID 602332; active = well fitted activation curve with a large enough effect; inconclusive = small, poorly fitted or top-dose-only effect; inactive = no such curve, though single readings can be large or run the other way; note: potency is the fitted concentration of half-maximal effect; series mostly up to about 76 µM; % of control where 0% means no effect; nearly all actives have a fitted effect of over 35% in size
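Stably transfected U87-MG human glioma cells carrying a GRP78-based luminescent sensor were seeded at 1000 cells/well, pin-dosed with compounds and incubated 16 h. Luciferase reagent was then added, and end-point luminescence was read after 10 min at room temperature.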
gsp antag: gsp mutant antagonism. gsp-mutant cells, cAMP HTRF, 30 min. Potency, µM (series often up to 76.9 µM), inactives show top-dose activity change, negative = inhibition, usual class: inhibitors. 0.4% of 340,000 active. AID 624288; calls by dose curve; cell line not stated here;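 note: intracellular cAMP measured with PDE inhibitor Ro 20-1724 present during compound exposure; potency is the fitted concentration of half-maximal effect; % is set by controls: 0 for no effect and ±100 for the full control effect; nearly all actives have a fitted effect of over 65% in size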
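Cells, 2000/well, grown 16–24 h in DMEM 10% FBS with 0.5 mg/ml G418, then compounds plus […] (300 uM addition stock), 30 min at 37C. cAMP read by HTRF (cAMP-d2 and anti-cAMP antibody-K in lysis buffer) after 30 min RT.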
gsp ag: agonists of gsp mutant (McCune-Albright syndrome). gsp mutant cells, cAMP HTRF, 30 min. Potency, µM (top dose mostly 76.9 µM), inactives show at the top dose activation (cAMP increase), usual class: activators. 0.13% of 340,000 active. AID 624287; active = well fitted activation curve with a large enough effect; inconclusive = small, poorly fitted or top-dose-only effect, or another doubt; inactive = no such curve, though single readings can be large or run the other way; cell line not stated here;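 note: phosphodiesterase inhibitor Ro 20-1724 added with compounds to block cAMP breakdown; potency is the fitted concentration of half-maximal effect; nearly all actives have a fitted effect of over 60% in size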
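Cells stably selected in G418 were plated at 2000/well, grown 16-24 hr, then given compounds in DMSO with the PDE inhibitor […] (300 uM solution added) for 30 min at 37C; cAMP was read by HTRF.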
KCNH2 3.1 block: blocks the human KCNH2 3.1 channel isoform; 0.95% of 340,000 active; AID 720553; U2OS KCNH2 3.1, thallium flux FluxOr; active compounds read low; activity change, % (tested at about 1.8 µM);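 active = maximum activity change below -70%; inconclusive = maximum activity change from -70% to -50%; inactive = maximum activity change above -50%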;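 note: thallium influx rate constant from kinetic fluorescence after stimulation buffer; % is set by controls: 0 for no effect and ±100 for the full control effect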
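U2OS cells transduced with KCNH2 3.1 mutant virus (1.77 x 10^8 /mL, 4 h), plated overnight at 37 C, loaded 45 min with FluxOr dye plus Red40 quencher. Thallium flux rate constant from kinetic reads after stimulation buffer, normalised to controls.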
hERG WT inh: KCNH2 (human, wildtype) channel inhibition. activity change, % at 1.84 µM. U2OS, BacMam KCNH2, thallium flux FluxOr; active compounds read low. Q12809. 0.37% of 340,000 active;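 active = maximum activity change below -70%; inconclusive = maximum activity change between -70% and -50%; inactive = maximum activity change above -50%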; note: % is set by controls: 0 for no effect and ±100 for the full control effect
Target sequence (Q12809 whole entry, looked up): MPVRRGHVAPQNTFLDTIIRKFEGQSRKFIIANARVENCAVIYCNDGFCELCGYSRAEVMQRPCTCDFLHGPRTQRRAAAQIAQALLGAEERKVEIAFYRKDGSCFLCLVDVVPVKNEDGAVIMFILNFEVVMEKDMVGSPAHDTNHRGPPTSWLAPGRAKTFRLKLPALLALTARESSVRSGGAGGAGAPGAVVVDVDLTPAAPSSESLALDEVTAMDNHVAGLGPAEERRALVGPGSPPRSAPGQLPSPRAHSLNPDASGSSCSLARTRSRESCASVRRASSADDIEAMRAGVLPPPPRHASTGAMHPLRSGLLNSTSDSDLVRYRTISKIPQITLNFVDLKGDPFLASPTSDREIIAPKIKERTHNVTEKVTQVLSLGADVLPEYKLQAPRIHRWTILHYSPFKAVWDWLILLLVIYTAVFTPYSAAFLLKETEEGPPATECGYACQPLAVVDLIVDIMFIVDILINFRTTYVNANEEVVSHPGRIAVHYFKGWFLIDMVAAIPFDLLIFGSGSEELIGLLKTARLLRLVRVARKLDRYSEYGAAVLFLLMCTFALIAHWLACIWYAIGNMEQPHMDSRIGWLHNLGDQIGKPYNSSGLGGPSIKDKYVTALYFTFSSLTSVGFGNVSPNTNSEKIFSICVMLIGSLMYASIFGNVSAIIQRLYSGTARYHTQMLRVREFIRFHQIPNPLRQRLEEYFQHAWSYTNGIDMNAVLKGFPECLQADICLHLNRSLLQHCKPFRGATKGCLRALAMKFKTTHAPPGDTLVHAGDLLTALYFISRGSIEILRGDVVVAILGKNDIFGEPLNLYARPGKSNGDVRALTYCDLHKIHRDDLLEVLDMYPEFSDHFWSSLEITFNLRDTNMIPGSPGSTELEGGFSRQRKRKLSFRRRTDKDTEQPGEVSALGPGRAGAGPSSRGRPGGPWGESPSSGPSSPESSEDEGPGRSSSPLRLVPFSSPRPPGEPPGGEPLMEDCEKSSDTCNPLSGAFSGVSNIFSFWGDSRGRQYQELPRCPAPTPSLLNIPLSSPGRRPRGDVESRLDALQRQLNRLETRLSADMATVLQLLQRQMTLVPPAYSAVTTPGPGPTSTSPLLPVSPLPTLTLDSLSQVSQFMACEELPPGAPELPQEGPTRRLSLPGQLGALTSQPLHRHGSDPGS
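U2OS cells were transduced with wild-type KCNH2 virus (2.03 x 10^8 / mL) for 4 h at room temperature, then cultured overnight at 37 C. Thallium flux was read with FluxOr dye. Rate constants were normalized to DMSO controls.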
* hit, by the source's call; i = inactive; ? = inconclusive; · = no result shown; + = active, no number; [ ] = another dose, or the depositor's remark. Hits are enriched below; roughly 1.6% of the tested compounds scored in any of these assays.

SMILES	Akt phos inh	Glioma ERSR ind	gsp antag	gsp ag	KCNH2 3.1 block	hERG WT inh
Cc1cc(C(=O)N/N=C/c2ccc(OCc3ccccc3)cc2)c(C)o1	i	9%	-30%	3%[15.4 µM]	7	9
N#C/C(=C\c1ccc[nH]1)C(=O)Nc1ccccc1Cl	i	-4%	32µM*	?	-17	3
Cc1nn(-c2ccccc2)c(C)c1/C=N/O	-111%*	4%	7%	10%	-9	4
COC(=O)c1cc(S(=O)(=O)NCc2cccs2)c[nH]1	i	0%	10%	2%	3	-244*
CCCCCCCNC(=O)C1(CC2CC(c3cccc(Br)c3)=NO2)CCN(C(=O)c2ccccc2)CC1 (stereo not given)	i	-6%	-6%	-1%	?	-71*
COc1ccccc1C1CN(Cc2cccc3c2OCO3)Cc2ccccc2O1 (stereo not given)	·	-4%	·	·	·	·
CCn1c(SCC(=O)NCc2ccco2)nnc1-c1cccs1	·	-1%	-2%	15%	-74*	9
COC(=O)[C@@H]1CCCN1Cc1ccc2c(c1)CN(Cc1coc3ccc(C)cc3c1=O)CCO2	·	-5%	·	·	·	·
c1ccc2c(c1)oc1c(NCCCn3ccnc3)ncnc12	i	0%	5%	13%	-11	-5
COc1cc(CN2CCCC(c3nc(-c4ccncc4)ncc3-c3ccccc3)C2)ccc1O (stereo not given)	·	-1%	·	·	·	·
CCOC(=O)c1c(C)oc(NC(=O)COc2ccc(Cl)cc2C)c1C#N	i	-2%	?	5%	-75*	-2
NN1C(=O)c2cccc3c(C(=O)O)ccc(c23)C1=O	i	0%	9%	-2%	-1	5
COc1cccc(C(=O)NCC2Cc3cccc(-c4ncccn4)c3O2)c1OC (stereo not given)	·	-3%	·	·	·	·
CCn1cc(/C=C/C(=O)NCc2c(C)nn(C)c2C)cn1	-107%*	-2%	-4%	-36%	-20	9
OC(COC(c1ccc(Cl)cc1)c1ccc(Cl)cc1)CN1CCN(c2ccccn2)CC1 (stereo not given)	i	-3%	-11%	-2%	-99*	+
N#Cc1c(N2CCN(c3ccc([N+](=O)[O-])cc3)CC2)[n+](=O)c2ccc(Cl)cc2n1[O-]	i	-3%	-11%	6%	-97*	?
CC(C)Oc1cccc(C(=O)C2CCCN(Cc3cccn3-c3ccccn3)C2)c1 (stereo not given)	i	-6%	2%	-33%	-81*	?
O=C1COc2ccc(S(=O)(=O)Nc3ccc(F)cc3)cc2N1	i	-4%	-2%	2.2µM*	-3	-10
Cc1ccc(Cn2c(SCCN3CCCCC3)nc3c2c(=O)[nH]c(=O)n3C)cc1	i	-4%	4%	5%	-95*	-42
Cc1cccc(NS(=O)(=O)c2cccc(C(=O)NCC3(N4CCCCC4)CCCCC3)c2)c1	i	-5%	0%	-4%	-48	12
O=C(NCc1ccccc1C(F)(F)F)C12CN(Cc3ccccc3)CC1C(c1ccc([N+](=O)[O-])cc1)=NO2 (stereo not given)	i	0%	6%	8%	-118*	-33
COc1cc(-c2cc(C)c3c(OC)ccc(OC)c3n2)cc2c1OCCN(C(=O)Cn1nc(C)cc1C)C2	·	-5%	·	·	·	·
CCN(CC)c1ccc(N2C(=O)/C(=C/c3cccs3)SC2=S)cc1	-103%*	-3%	-1%	-27%	-9	0
COc1cc(NC(=O)c2ccccc2[N+](=O)[O-])ccc1NC(=O)c1cc2ccccc2o1	i	-1%	22µM*	24%	1	3
COc1cc(=O)n2c(c1C(=O)N(C)Cc1nccs1)CCN(Cc1c(F)ccc(F)c1F)CC2	·	-4%	·	·	·	·
SMILES	Akt phos inh	Glioma ERSR ind	gsp antag	gsp ag	KCNH2 3.1 block	hERG WT inh
C=CN1CCCC1=O	·	-5%	·	·	·	·
O=[N+]([O-])c1ccc(S(=O)(=O)NCCN2CCOCC2)cc1	i	-5%	7%	0%[15.4 µM]	5	22
C=C1CCN(C(CC(C)C)C(=O)Nc2nc3ccc(Cl)cc3s2)S(=O)(=O)c2ccccc21 (stereo not given)	·	-3%	·	·	·	·
Cc1c(-c2ccccc2)oc2c(C(=O)N3CCN(c4ccc([N+](=O)[O-])cc4)CC3)cccc2c1=O	i	-4%	-9%	-15%[15.4 µM]	-71*	-103*
c1ccc(COc2ccc(OCCCN3CCCC3)cc2)cc1	i	-10%	-9%	2%	-50	29
COc1cc2c(cc1O)CCN[C@@]21CS[C@H]2c3c(OC(C)=O)c(C)c4c(c3C(COC1=O)N1C2C2c3c(cc(C)c(OC)c3O)CC([C@@H]1O)N2C)OCO4 (stereo not given in full)	·	-8%	·	·	·	·
Clc1ccc(C2[C@H]3CN(CC4CCCCC4)[C@H](c4ccccc4)C34CC2(c2ccccc2)C4)cn1 (stereo not given in full)	i	-2%	8%	0%	-210*	8
Cc1ccc(S(=O)(=O)NCc2cccnc2)c(C)c1	i	-3%	17%	-62%	-71*	-13
Cc1cc(C)c2sc(N(CCN(C)C)C(=O)c3c(F)cccc3F)nc2c1	i	-6%	-3%	?	4	9
CCn1nc(C)c(CN2Cc3ccccc3OC(c3ccccc3OC)C2)c1C (stereo not given)	·	-2%	·	·	·	·
CC1CCN(CCCOc2ccc(OCc3ccccc3)cc2)CC1	i	4%	21%	-3%	-80*	16
Oc1ccc2ccccc2c1CN1CCN(C/C=C/c2ccccc2)CC1	i	12%	-7%	-2%	-80*	33
O=S(=O)(Nc1ccc(-c2ccc(N3CCOCC3)nn2)cc1)c1ccc(Cl)c(Cl)c1	i	-5%	35µM*	19%[15.4 µM]	-8	0
CCOc1cc(CN2CCCC(C(=O)c3cccc(C(F)(F)F)c3)C2)ccc1O (stereo not given)	i	-2%	·	13%[15.4 µM]	-47	43
O=C(COc1ccccc1C(=O)Nc1ccccc1)Nc1ccccc1F	·	-1%	·	·	·	·
CC(C)(C)c1ccc(/C=N/NC(=O)C[n+]2ccccc2)cc1	i	-2%	3%	-1%	3	3
Clc1ccc(N2CCN(Cc3c[nH]c4ncccc34)CC2)cc1	i	-6%	4%	·	-82*	·
C=CCN(CC=C)Cc1ccc(C(=O)OC)o1	-110%*	-3%	-1%	-10%	14	6
OC(COc1ccccc1)CN1CCC(Cc2ccccc2)CC1 (stereo not given)	i	-3%	7%	0%[15.4 µM]	-115*	0
CC(C)c1nc(C(=O)N2CCOc3ccc(CN4CCN(c5ccccn5)CC4)cc3C2)cs1	·	0%	·	·	·	·
CC(=O)Oc1ccc(-c2nc(-c3ccccc3)no2)cc1	·	-4%	·	·	·	·
O=C(NC1CCC(n2cc(C(=O)NC3CC3)nn2)CC1)C(=O)c1ccccc1 (stereo not given)	·	-3%	·	·	·	·
COc1ccc(/C=C/c2ccc3ccccc3n2)cc1OC	·	-10%	·	·	·	·
CC1=CC(C)(C)N(C(=O)CSc2ncn[nH]2)c2ccccc21	i	-3%	0%	-40%	-78*	-9
